In the library only some 17% were active in any assay of this set; here they are far more common.
TGFb SMAD3 inh: inhibitors of TGF-b signaling. HepG2 CAGA-GFP TGF-b/SMAD3 reporter, GFP fluorescence, 18 h; TGF-beta stimulated, 500 pg/mL final. Potency, µM (titrated, usually from 46.1 µM), for the others: at the top dose activity, negative = inhibition, hits mostly inhibitors. hit rate 1.2% among 410,000. AID 588855; further: on the % scale 0 is the no-effect control and ±100 the full control effect; nearly all actives have a fitted effect of over 65% in size
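Read-out: total well GFP (ex488/em500-530) summed from mean per-cell fluorescence. Cells: HEPG2 CAGA-GFP, 1% FBS DMEM, 18 h at 37 degrees C with 500 pg/mL final TGF-beta. Unstimulated wells served as the full-inhibition control; stimulated DMSO wells = 0%.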
HepG2 viability: kills HepG2 cells in TGF-b inhibitor counter-screen | AID 588856 | Potency, µM (series often up to 46.1 µM), without a hit: at the top dose activity change, negative = cytotoxicity, actives largely listed as cytotoxic | hit rate 0.76% among 410,000 | HepG2 CAGA-GFP viability, ATP luminescence, 18 h
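CellTiter-Glo luminescence gave cytotoxicity after 18 hours at 37 degrees C. The cells were HepG2 CAGA-GFP in 1% FBS DMEM, stimulated with 500 pg/mL TGF-beta after compound addition. %Activity was normalised to no-cell wells (complete cell-killing) and DMSO (no toxicity), and curves were fitted and classified.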
HT1080NT lethal: kills 2HG-producing HT-1080-NT fibrosarcoma cells; hit rate 1.6% among 360,000; AID 686970; HT-1080-NT fibrosarcoma viability, CellTiter-Glo ATP luminescence, 48 h; Potency, µM (titrated, usually from 46.1 µM), for the others: at the top dose activity, negative = less viability, usual class: cytotoxic;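 further: NT is the 2HG producing partner of a matched IDH1 knockdown line; 0% = DMSO-treated cells and -100% = media-only wells without cells; nearly all actives have a fitted effect of over 55% in size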
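A 48-hour cytotoxicity screen used HT-1080-NT cells plated 2 hours before compound delivery. ATP-based CellTiter-Glo luminescence measured viability, normalized to DMSO and no-cell controls.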
HT1080 IDH1KD tx: kills HT-1080 cells with IDH1 knockdown. AID 686971. HT-1080 IDH1 knockdown viability, ATP luminescence, 48 h. hit rate 2% among 360,000. Potency, µM (doses to about 46.1 µM), for the others: top-dose activity, negative = toxicity, usual class: cytotoxic;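 further: 0% = DMSO wells and -100% = cell-free medium wells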
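% activity derives from luminescence (CellTiter-Glo), normalised to DMSO and no-cell wells. HT-1080-IDH1KD cells, 750/well, had 48 h compound exposure at 37 °C.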
TDP1 cell noCPT: qHTS for Inhibitors of human tyrosyl-DNA phosphodiesterase 1 (TDP1): qHTS in cells in absence of CPT; hit rate 15% among 420,000; DT40 Tdp1-/- hTDP1 cells, no CPT, ATP luminescence, 48 h; Potency, µM (titrated, usually from 46.2 µM), for inactives: top-dose activity change, negative = growth inhibition, actives largely listed as inhibitors; further: on the % scale 0 is the no-effect control and ±100 the full control effect; nearly all actives have a fitted effect of over 55% in size
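Compound effects on proliferation are scored in DT40 Tdp1-/-;hTDP1 cells in the absence of CPT. ATP levels (CellTiter-Glo luminescence) are recorded after a ≥48 hr, 37 °C incubation.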
TDP1 cell CPT: DT40-hTDP1 cell growth loss with CPT | chicken DT40 Tdp1-/-;hTDP1 cells + 20 nM CPT, ATP luminescence, 48 h | Potency, µM (highest dose often 46.2 µM), inactives show at the top dose activity change, negative = growth inhibition, most hits filed as inhibitors | hit rate 12% among 420,000; further: on the % scale 0 is the no-effect control and ±100 the full control effect; nearly all actives have a fitted effect of over 55% in size
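Chicken DT40 Tdp1-/- cells stably complemented with human TDP1 were seeded at 400 cells/well in medium containing 20 nM camptothecin, exposed to pin-transferred compounds, and grown at 37 °C for at least 48 hr. Viability was read as ATP luminescence.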
Numbers without * were called inactive; ? = inconclusive; . = no result given; [ ] = dose if it differs, or a comment. The call rests on the fitted dose curve; in most records, active means well fitted curve in the direction sought with a large enough effect; inconclusive means small, poorly fitted or top-dose-only effect, or another doubt; inactive means no such curve, though single readings can be large; an effect the other way counts as inactive or inconclusive. Potency means the concentration at half of the fitted maximal effect.

SMILES | TGFb SMAD3 inh | HepG2 viability | HT1080NT lethal | HT1080 IDH1KD tx | TDP1 cell noCPT | TDP1 cell CPT
Cc1c(N2CCCC2)cc2c(c1NC(=O)c1ccccc1Cl)C(C)(C)CC2(C)C | -29.3% | -3.3% | -18.3% | -23.7% | 14.6µM* | ?
CN1C(=O)C2C3c4ccccc4C(c4ccccc43)[C@@H]2C1=O (stereo partly drawn) | 0.0% | -1.0% | 8.7% | 6.0% | ? | ?
CC(C)=CCN1CCN(Cc2cccnc2)CC1CCO (stereo not drawn) | -12.2% | 4.2% | 21.5% | 9.8% | 21.2% | 5.3%
O=C(O)c1ccc(O)c2ncccc12 | -15.5% | -15.4% | . | . | . | .
COc1cc(C(=O)Nc2ccc(C)cn2)ccc1OCC(=O)N1CCOCC1 | 0.5% | 1.4% | -2.9%[9.24 µM] | 5.7% | 11.6% | -0.9%
C/C(=N\NC(=S)Nc1ccc(F)cc1)c1ccc2c(c1)OCCO2 | -29.5% | -74.9% | ? | ? | 0.92µM* | 0.92µM*
O=[N+]([O-])c1ccc(NCCNS(=O)(=O)c2ccccc2)c(C(F)(F)F)c1 | -8.0% | 3.7% | ? | ? | 18.4µM* | 25.9µM*
Cc1ccc(O)c(NC(=O)c2cc(-c3ccccc3O)no2)c1 | -6.3% | -37.1% | . | . | ? | ?
Cc1nc2c(C)cccc2c2c1CCN2c1ccccc1F | ? | -27.2% | -8.4% | ? | 20.6µM* | 14.6µM*
COc1ccc(-c2noc(CCC(=O)N3CCN(c4ccccc4Br)CC3)n2)cc1 | ? | -22.0% | 0.2% | -7.4% | -1.1% | 4.4%
CCC1(CC)C(=O)N(c2ccccc2)C(=N)N(c2ccccc2)C1=O | 9.4% | 3.8% | -4.4% | 0.3% | 4.2% | 22.5%
O=C(CC1CCCC1)Nc1cc(S(=O)(=O)N2CCOCC2)ccc1O | -3.4% | 3.6% | 3.8% | 3.0% | ? | 8.2µM*
CCC(=O)N1CCCC(C(=O)Nc2nc3ccccc3[nH]2)CC1 (stereo not drawn) | 7.7% | -19.1% | 23.2% | 19.7% | -4.0% | -4.7%
COc1ccc(NC(=O)CCc2nc3c(C)nn(-c4ccc(C)cc4)c3n(C)c2=O)c(OC)c1 | -32.4% | 2.6% | . | . | -19.3% | -4.9%
CCOc1ccccc1CN(CCc1ccc2c(c1)OCO2)Cc1cccc(OC)c1OC | ? | -21.1% | . | . | 16.4µM* | 18.4µM*
CCOCCCn1c(SCC(=O)Nc2ccc3[nH]c(=O)[nH]c3c2)nc2ccccc2c1=O | 0.0% | 4.3% | -9.7% | 1.0% | -15.1% | ?
COC(=O)N/N=C/c1ccc([N+](=O)[O-])s1 | ? | -34.8% | -0.7% | ? | 14.6µM* | 13µM*
COc1ccc(CC(N)c2csc(NC(=O)c3cccs3)n2)cc1 (stereo not drawn) | 14.1µM* | -25.8% | -27.0% | -20.6% | 23.1µM* | 18.4µM*
COc1ccc(NC(=O)CCCCC(=O)Nc2ccc(OC)cc2)cc1 | -10.8% | 12.0% | -0.3% | 24.9% | 16.2% | 0.4%
Cc1ccc(NC(=O)C(Cc2ccccc2)N2Cc3ccccc3C2=O)cc1Cl (stereo not drawn) | -19.5% | -1.9% | . | . | ? | ?
CN1C(=O)C(O)(C2OC(C)(C)CCC2=O)c2ccccc21 (stereo not drawn) | 22.3% | 2.8% | 5.1% | 3.7% | 6.51µM* | 8.2µM*
CC1(C(=O)Nc2nnc(SCc3ccccc3)s2)Cc2ccccc2C(=O)O1 (stereo not drawn) | 3.4% | -2.9% | -1.0% | 10.9% | ? | ?
COC(=O)C1CCN(C(c2ccccc2Cl)c2sc3nc(-c4ccco4)nn3c2O)CC1 (stereo not drawn) | -2.5% | -18.7% | . | . | -9.6% | -27.6%
COc1ccccc1N1CCN(Cc2cc(COC(C)C)c3cccnc3c2O)CC1 | 2.24µM* | 2.82µM* | . | . | 4.61µM* | 4.61µM*
C/C(N)=C(/C#N)C(=O)CSc1nc2ccccc2c(=O)n1-c1ccccc1C | -13.8% | 2.2% | 0.5% | -9.5% | ? | ?
SMILES | TGFb SMAD3 inh | HepG2 viability | HT1080NT lethal | HT1080 IDH1KD tx | TDP1 cell noCPT | TDP1 cell CPT
COc1ccccc1CNS(=O)(=O)c1ccc(-n2cccn2)cc1 | ? | -17.6% | -1.2% | -0.9% | ? | 25.9µM*
Cc1cn2c(=O)c(C(=O)N3CCN(c4ccccc4F)CC3)cnc2s1 | 0.8% | 1.2% | 3.4% | 14.2% | -7.9% | -8.0%
COc1cc(CNC(=O)Nc2nc(C(N)Cc3ccc(C(F)(F)F)cc3)cs2)cc(OC)c1OC (stereo not drawn) | ? | -94.8% | ? | ? | 11.6µM* | 13µM*
O=[N+]([O-])c1cc(Cl)ccc1N1CCN(c2cccc(C(F)(F)F)c2)CC1 | -27.7% | -18.0% | 1.9% | 0.3% | 9.2µM* | ?
c1cnc2c(-c3nccc4c3[nH]c3ccccc34)cccc2c1 | . | . | . | . | -11.2%[9.04 µM] | 17.1%[9.04 µM]
O=C(CSc1nnc(-c2ccc(Br)cc2)n1C1CCCCC1)N1CCCC1 | 4.6% | -15.3% | -10.8% | 0.8% | 23.1µM* | ?
NCCCC[C@H]1CN=C(N)N1CCc1cccc2ccccc12 | 17.0% | 20.4% | -3.4% | -0.3% | -25.2% | 0.6%
Cc1cccc(C(=O)N2N=C(c3ccc(NS(C)(=O)=O)cc3)CC2c2cccs2)c1 (stereo not drawn) | -27.9% | -23.5% | -12.1% | -19.8% | -19.3% | 23.1µM*
CCCC(=O)Nc1ccc2c(c1)C(=O)N(C)C[C@@H](OC)[C@H](C)CN(Cc1ccc(-c3ccccn3)cc1)[C@@H](C)CO2 | . | . | -22.2% | -5.8% | 23.1µM* | ?
CCOC(=O)N1CCN(C(=O)/C=C/c2ccc(C(C)(C)C)cc2)CC1 | -24.6% | -22.7% | -11.8% | -5.0% | 16.4µM* | ?
O=C(Nc1ccccc1N1CCCCC1)C1CCN(C(=O)c2ccc(Cl)cc2)CC1 | ? | 0.0% | -5.5% | -4.3% | ? | 23.1µM*
Cn1nc2c3ccccc3n(Cc3ccccc3)c2nc1=S | -7.8% | -4.8% | -2.2% | -2.4% | ? | -18.1%

High-throughput results deposited in PubChem by National Center for Advancing Translational Sciences (NCATS).
